Data from PubChem BioAssay AID1159580 (chemical genetic matrix, 2015).
Values joined by “and” are separate entries in the source; they are usually repeats but may differ in a detail not shown here. Equal entries are not always repeated. Screen size: about 5,500 compounds; about 2,000 (36%) were called active. About 18% were inconclusive and are not listed. Rule as the data show it: active = normalized growth mostly below about 0.91 (no sharp cut-off); inconclusive = no clear call, values can overlap the other calls; inactive = mostly above about 0.92. The list shows a part of the results.

Assay: chemical genetic growth profiling, strain panel (AID 1159580);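 also: tested at 20 µM; growth read once vehicle control cultures reached saturation at 30 °C; 1 = growth at the plate median or of vehicle wells; lower values mean less growth of the strain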
Conditions: S. cerevisiae deletion strains, growth OD

Measured: normalized growth

Nc1ccn(C2O[C@H](CO)[C@@H](O)[C@@H]2O)c(=O)n1 (stereo partly drawn)
inactive: locus YAL021C, strain ccr4, stronger effect = lower value 0.997 | locus YAL026C, strain drs2, stronger effect = lower value 0.974 | locus YAL030W, strain snc1, stronger effect = lower value 0.999 | locus YBL061C, strain skt5, stronger effect = lower value 1.01 | locus YBR009C, strain hhf1, stronger effect = lower value 0.972 | locus YBR021W, strain FUR4, stronger effect = lower value 1.02 | locus YBR023C, strain chs3, stronger effect = lower value 1.02 | locus YBR171W, strain sec66, stronger effect = lower value 0.994 | locus YBR229C, strain ROT2, stronger effect = lower value 1.01 | locus YBR231C, strain swc5, stronger effect = lower value 0.999 | locus YBR279W, strain paf1, stronger effect = lower value 0.998 | locus YCL011C, strain gbp2, stronger effect = lower value 1 | locus YCL016C, strain dcc1, stronger effect = lower value 1.05 | locus YCL029C, strain bik1, stronger effect = lower value 1 | locus YCL061C, strain MRC1, stronger effect = lower value 1.01 | locus YCL069W, strain vba3, stronger effect = lower value 0.979 | locus YCR088W, strain abp1, stronger effect = lower value 0.986 | locus YDL005C, strain med2, stronger effect = lower value 0.989 | locus YDL035C, strain GPR1, stronger effect = lower value 1.03 | locus YDL040C, strain nat1, stronger effect = lower value 0.984 | locus YDL074C, strain BRE1, stronger effect = lower value 1.01 | locus YDL101C, strain DUN1, stronger effect = lower value 1 | locus YDL185W, strain tfp1, stronger effect = lower value 0.991 | locus YDL192W, strain arf1, stronger effect = lower value 0.998 | locus YDR001C, strain nth1, stronger effect = lower value 0.989 | locus YDR069C, strain doa4, stronger effect = lower value 0.984 | locus YDR101C, strain arx1, stronger effect = lower value 1.02 | locus YDR137W, strain rgp1, stronger effect = lower value 1.01 | locus YDR159W, strain sac3, stronger effect = lower value 0.961 | locus YDR162C, strain NBP2, stronger effect = lower value 1.02 | locus YDR195W, strain ref2 0.997 | locus YDR297W, strain sur2, stronger effect = lower value 0.986 | locus YDR318W, strain mcm21, stronger effect = lower value 1 | locus YDR334W, strain swr1, stronger effect = lower value 0.987 | locus YDR335W, strain msn5, stronger effect = lower value 0.997 | locus YDR388W, stronger effect = lower value 0.994 | locus YDR392W, strain spt3, stronger effect = lower value 0.943 | locus YDR502C, strain sam2, stronger effect = lower value 1.02 | locus YEL003W, strain gim4, stronger effect = lower value 0.973 | locus YEL037C, strain rad23, stronger effect = lower value 0.973 | locus YEL061C, strain CIN8 (second series), stronger effect = lower value 0.976 | locus YEL061C, strain CIN8, stronger effect = lower value 1.01 | locus YER015W, strain faa2, stronger effect = lower value 1.01 | locus YER016W, strain bim1, stronger effect = lower value 1.01 | locus YER110C, stronger effect = lower value 1 | locus YER111C, strain swi4, stronger effect = lower value 0.987 | locus YER155C, strain BEM2 (second series), stronger effect = lower value 0.969 | locus YER155C, strain BEM2, stronger effect = lower value 1.01 | locus YER167W, strain BCK2, stronger effect = lower value 1.01 | locus YFR010W, strain ubp6, stronger effect = lower value 0.976 | locus YGL078C, strain dbp3, stronger effect = lower value 0.995 | locus YGL086W, strain mad1, stronger effect = lower value 1 | locus YGL167C, strain pmr1, stronger effect = lower value 1.01 | locus YGL173C, strain kem1, stronger effect = lower value 1 | locus YGL227W, strain vid30, stronger effect = lower value 0.995 | locus YGL240W, strain doc1, stronger effect = lower value 1 | locus YGL248W, strain PDE1, stronger effect = lower value 0.987 | locus YGL253W, strain hxk2, stronger effect = lower value 1 | locus YGR135W, strain pre9, stronger effect = lower value 0.983 | locus YGR252W, strain gcn5, stronger effect = lower value 1 | locus YHR013C, strain ard1, stronger effect = lower value 1.02 | locus YHR027C, strain rpn1, stronger effect = lower value 0.996 | locus YHR030C, strain SLT2, stronger effect = lower value 1.01 and 1.02 | locus YHR079C, strain IRE1 (second series), stronger effect = lower value 0.996 | locus YHR079C, strain IRE1, stronger effect = lower value 1.02 | locus YHR094C, strain hxt1, stronger effect = lower value 0.996 | locus YHR129C, strain ARP1, stronger effect = lower value 1.01 | locus YHR142W, strain chs7, stronger effect = lower value 1.01 | locus YHR200W, strain rpn10, stronger effect = lower value 1 | locus YIL066C, strain RNR3, stronger effect = lower value 1.01 | locus YIL073C, strain SPO22, stronger effect = lower value 1.01 | locus YIL125W, strain kgd1, stronger effect = lower value 0.997 | locus YIR030C, strain dcg1, stronger effect = lower value 1.01 | locus YJL092W, strain hpr5, stronger effect = lower value 0.985 | locus YJL095W, strain BCK1 (second series), stronger effect = lower value 1 | locus YJL095W, strain BCK1, stronger effect = lower value 0.977 and 1.01 | locus YJL115W, strain asf1, stronger effect = lower value 0.978 | locus YJL129C, strain trk1, stronger effect = lower value 1.01 | locus YJL134W, strain LCB3, stronger effect = lower value 1 | locus YJL154C, strain vps35, stronger effect = lower value 0.981 | locus YJL164C, strain tpk1, stronger effect = lower value 0.989 | locus YJL166W, strain qcr8, stronger effect = lower value 1.02 | locus YJL168C, strain set2, stronger effect = lower value 1 | locus YJL187C, strain SWE1 (second series), stronger effect = lower value 0.997 | locus YJL187C, strain SWE1, stronger effect = lower value 0.994 | locus YJR043C, strain POL32, stronger effect = lower value 1.03 | locus YJR066W, strain TOR1, stronger effect = lower value 0.99 | locus YJR075W, strain HOC1, stronger effect = lower value 1.01
